# Data: PubChem BioAssay
# Activity calls are given as the source filed them.
# How the values were obtained:
# [1] = binders of probe aFSTL3 on microarray, primary screen, stem cell growth factor project, biochemical, small-molecule microarray, fluorescence 635/667 (AID 1064); conditions: higher = more signal;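 further: measures binding of the biotinylated anti-FSTL3 antibody to printed compounds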
# [2] = binders from COS7 lysate, DM2A8 probe, primary screen, torsin A project, cell lysate, small-molecule microarray, fluorescence 635/667 (AID 1065); conditions: higher = more signal, COS7 lysate expressing mutant human TOR1A
# [3] = binders of probe aFGF2 on microarray, primary screen, stem cell growth factor project, biochemical, small-molecule microarray, fluorescence 635/667 (AID 1067); conditions: higher = more signal;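 further: measures binding of biotinylated aFGF2 protein to printed compounds on slides; z-score merges feature fluorescence and signal-to-noise across triplicate slides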
# [4] = binders of probe aFGF10 on microarray, primary screen, stem cell growth factor project, biochemical, small-molecule microarray, fluorescence 635/667 (AID 1071); conditions: higher = more signal;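 further: score merges 667 nm spot intensity and signal to noise from triplicate slides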
# [5] = target: Neurogenic locus notch homolog protein 2 (Homo sapiens) (UniProt Q04721); experiment: Notch2 binders on small-molecule microarrays, primary screen, biochemical, small-molecule microarray, 635 nm fluorescence, stem cell growth factors (AID 1073); conditions: Notch2 binding, higher = more signal
# Chain of Neurogenic locus notch homolog protein 2 (Homo sapiens) (Q04721 whole entry, looked up, canonical isoform): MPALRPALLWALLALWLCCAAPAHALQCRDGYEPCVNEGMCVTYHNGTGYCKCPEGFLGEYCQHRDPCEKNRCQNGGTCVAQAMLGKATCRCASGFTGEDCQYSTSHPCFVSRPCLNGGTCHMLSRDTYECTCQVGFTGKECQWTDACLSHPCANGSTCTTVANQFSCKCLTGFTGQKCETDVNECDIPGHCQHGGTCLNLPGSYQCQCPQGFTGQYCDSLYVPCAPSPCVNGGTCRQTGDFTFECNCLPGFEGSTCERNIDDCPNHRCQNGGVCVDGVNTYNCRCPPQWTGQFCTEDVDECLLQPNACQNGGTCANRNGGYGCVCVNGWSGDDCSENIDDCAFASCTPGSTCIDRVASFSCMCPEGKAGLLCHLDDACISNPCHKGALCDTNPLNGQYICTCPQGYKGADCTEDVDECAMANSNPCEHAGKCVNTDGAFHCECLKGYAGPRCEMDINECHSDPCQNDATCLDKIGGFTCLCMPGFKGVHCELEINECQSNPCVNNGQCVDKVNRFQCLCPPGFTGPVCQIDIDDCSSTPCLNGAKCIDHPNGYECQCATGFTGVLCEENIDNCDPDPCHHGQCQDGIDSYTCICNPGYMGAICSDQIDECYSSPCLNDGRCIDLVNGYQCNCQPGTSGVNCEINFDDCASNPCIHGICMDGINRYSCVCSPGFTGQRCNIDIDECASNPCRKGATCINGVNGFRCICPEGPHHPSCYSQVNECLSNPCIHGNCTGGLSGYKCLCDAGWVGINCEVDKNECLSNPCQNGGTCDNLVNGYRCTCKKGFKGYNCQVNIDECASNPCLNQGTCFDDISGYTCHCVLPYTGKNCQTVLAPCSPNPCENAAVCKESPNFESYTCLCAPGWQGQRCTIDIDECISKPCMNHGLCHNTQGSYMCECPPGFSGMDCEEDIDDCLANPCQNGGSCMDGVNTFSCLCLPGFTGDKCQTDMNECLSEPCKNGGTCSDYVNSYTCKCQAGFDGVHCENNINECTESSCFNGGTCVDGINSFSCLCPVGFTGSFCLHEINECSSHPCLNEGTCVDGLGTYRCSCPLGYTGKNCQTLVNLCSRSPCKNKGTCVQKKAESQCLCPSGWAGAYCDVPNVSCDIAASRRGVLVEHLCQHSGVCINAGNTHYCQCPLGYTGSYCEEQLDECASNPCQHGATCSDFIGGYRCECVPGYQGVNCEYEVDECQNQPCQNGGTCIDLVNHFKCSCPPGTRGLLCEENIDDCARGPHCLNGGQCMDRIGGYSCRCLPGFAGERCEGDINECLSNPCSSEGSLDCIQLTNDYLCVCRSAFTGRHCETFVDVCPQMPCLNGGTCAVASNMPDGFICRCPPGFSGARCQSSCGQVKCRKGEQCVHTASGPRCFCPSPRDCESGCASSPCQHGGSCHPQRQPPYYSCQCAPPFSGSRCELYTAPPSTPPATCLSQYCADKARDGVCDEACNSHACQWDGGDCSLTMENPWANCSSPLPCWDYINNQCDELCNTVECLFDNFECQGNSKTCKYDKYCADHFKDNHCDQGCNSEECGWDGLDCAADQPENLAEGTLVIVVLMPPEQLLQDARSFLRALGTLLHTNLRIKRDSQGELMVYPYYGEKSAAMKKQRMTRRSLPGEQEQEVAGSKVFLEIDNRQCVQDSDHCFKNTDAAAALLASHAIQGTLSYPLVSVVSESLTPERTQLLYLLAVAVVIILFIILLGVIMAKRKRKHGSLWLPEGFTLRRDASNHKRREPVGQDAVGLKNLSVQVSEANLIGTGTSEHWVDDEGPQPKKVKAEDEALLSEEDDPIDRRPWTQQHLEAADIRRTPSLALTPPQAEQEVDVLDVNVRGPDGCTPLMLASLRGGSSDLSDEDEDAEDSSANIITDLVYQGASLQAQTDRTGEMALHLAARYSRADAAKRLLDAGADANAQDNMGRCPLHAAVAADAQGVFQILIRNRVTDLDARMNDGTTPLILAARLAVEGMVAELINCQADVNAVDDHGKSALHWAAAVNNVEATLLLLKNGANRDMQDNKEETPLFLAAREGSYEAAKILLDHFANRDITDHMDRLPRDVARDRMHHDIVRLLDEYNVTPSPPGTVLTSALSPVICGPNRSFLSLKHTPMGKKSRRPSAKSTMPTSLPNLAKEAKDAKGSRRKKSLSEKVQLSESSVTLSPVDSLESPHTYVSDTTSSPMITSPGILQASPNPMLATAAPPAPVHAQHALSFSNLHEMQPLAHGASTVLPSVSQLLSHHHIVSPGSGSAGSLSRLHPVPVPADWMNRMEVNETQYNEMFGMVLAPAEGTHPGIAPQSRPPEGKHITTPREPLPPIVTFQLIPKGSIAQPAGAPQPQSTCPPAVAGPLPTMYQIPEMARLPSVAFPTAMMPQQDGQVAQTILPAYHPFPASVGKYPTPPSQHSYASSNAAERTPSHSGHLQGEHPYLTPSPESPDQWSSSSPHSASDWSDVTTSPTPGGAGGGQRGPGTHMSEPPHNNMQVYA
# [6] = target: Pro-neuregulin-1, membrane-bound isoform (Homo sapiens) (UniProt Q02297); experiment: NRG1 binders on small-molecule microarrays, primary screen, psychiatric disease protein project, biochemical, small-molecule microarray, fluorescence 635/667 (AID 1075); conditions: NRG1 binding, 635 nm fluorescence, higher = more signal;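 further: score combines 667 nm spot fluorescence with signal to noise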
# Chain of Pro-neuregulin-1, membrane-bound isoform (Homo sapiens) (Q02297 whole entry, looked up, the tested form may be a part, canonical isoform): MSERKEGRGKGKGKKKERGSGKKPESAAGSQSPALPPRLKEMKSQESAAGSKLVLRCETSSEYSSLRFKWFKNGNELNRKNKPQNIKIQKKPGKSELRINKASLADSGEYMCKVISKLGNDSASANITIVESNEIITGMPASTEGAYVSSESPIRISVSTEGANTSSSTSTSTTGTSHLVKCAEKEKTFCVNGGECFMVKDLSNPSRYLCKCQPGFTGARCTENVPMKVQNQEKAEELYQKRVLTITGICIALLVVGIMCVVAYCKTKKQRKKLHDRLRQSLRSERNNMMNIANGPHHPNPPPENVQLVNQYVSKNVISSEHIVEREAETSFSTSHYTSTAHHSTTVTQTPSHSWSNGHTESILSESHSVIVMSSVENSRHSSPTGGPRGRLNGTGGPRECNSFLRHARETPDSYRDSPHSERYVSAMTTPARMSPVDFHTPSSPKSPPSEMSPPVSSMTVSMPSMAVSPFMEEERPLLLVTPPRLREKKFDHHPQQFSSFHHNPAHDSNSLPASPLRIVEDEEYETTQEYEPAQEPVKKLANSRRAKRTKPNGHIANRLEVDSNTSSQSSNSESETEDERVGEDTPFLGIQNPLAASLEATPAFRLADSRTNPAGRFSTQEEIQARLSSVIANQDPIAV
# [7] = system: Neuregulin-1 EGF-like domain; experiment: binders of neuregulin-1 EGF-like domain, primary screen, biochemical, small-molecule microarray, 635 nm fluorescence (AID 1081); conditions: small-molecule microarray binding, higher = more signal;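 further: binding of the protein to compounds printed on small-molecule microarray slides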
# [8] = FRG1 promoter luciferase signal modulators, primary screen, FRG1 inhibition for FSHD, cell-based, C2C12 myotubes, firefly/Renilla luciferase, luminescence (AID 1084); conditions: higher = more signal, called active from +8 up or from −8 down
# [9] = binders of probe aFST on microarray, primary screen, stem cell growth factor project, biochemical, small-molecule microarray, fluorescence 635/667 (AID 1086); conditions: higher = more signal;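 further: score merges 667 nm fluorescence with signal-to-noise of each printed compound spot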
# [10] = binders of probe aHhip on microarray, primary screen, stem cell growth factor project, biochemical, small-molecule microarray, fluorescence 635/667 (AID 1087); conditions: higher = more signal;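 further: score merges spot fluorescence at 667nm with spot signal to noise ratio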
# [11] = system: PRMT1 (protein arginine N-methyltransferase 1); experiment: PRMT1 binders on small-molecule microarrays, primary screen, biochemical, small-molecule microarray, 635 nm fluorescence (AID 1088); conditions: small-molecule microarray binding, higher = more signal;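 further: binding of Prmt1 protein to compounds spotted on small-molecule microarray slides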
# [12] = yeast growth modulation, basal conditions, primary screen, YJM789 clinical isolate, OD600, 24 h (AID 1089);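 further: growth of clinical yeast isolate S. cerevisiae YJM 789 seeded 1000 cells per well; test concentration not given here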; conditions: S. cerevisiae YJM789 growth, higher = more signal, called active from +8 up or from −8 down
# [13] = fission yeast growth modulation, primary screen, strain 972, OD600, 24 h, no modulator (AID 1090);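 further: basal condition with compound alone and no growth modifier present; test concentration not given here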; conditions: S. pombe 972 growth, higher = more signal, called active from +8 up or from −8 down
# [14] = S. cerevisiae growth modulation with rapamycin, primary screen, strain BY4716, OD600, 96 h (AID 1091); conditions: higher = more signal, called active from +8 up or from −8 down; further: test concentration not given here
# [15] = target: Torsin-1A-interacting protein 2 (Homo sapiens) (UniProt Q8NFQ8); experiment: LULL1 binders on small-molecule microarray, primary screen, cell lysate, human LULL1 lysate, 635/667 nm fluorescence (AID 1092); conditions: hLULL1 lysate binding, 635 nm fluorescence, higher = more signal;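 further: probe is lysate of COS7 cells overexpressing human LULL1; score merges per-feature 667 nm fluorescence with signal-to-noise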
# Chain of Torsin-1A-interacting protein 2 (Homo sapiens) (Q8NFQ8 whole entry, looked up): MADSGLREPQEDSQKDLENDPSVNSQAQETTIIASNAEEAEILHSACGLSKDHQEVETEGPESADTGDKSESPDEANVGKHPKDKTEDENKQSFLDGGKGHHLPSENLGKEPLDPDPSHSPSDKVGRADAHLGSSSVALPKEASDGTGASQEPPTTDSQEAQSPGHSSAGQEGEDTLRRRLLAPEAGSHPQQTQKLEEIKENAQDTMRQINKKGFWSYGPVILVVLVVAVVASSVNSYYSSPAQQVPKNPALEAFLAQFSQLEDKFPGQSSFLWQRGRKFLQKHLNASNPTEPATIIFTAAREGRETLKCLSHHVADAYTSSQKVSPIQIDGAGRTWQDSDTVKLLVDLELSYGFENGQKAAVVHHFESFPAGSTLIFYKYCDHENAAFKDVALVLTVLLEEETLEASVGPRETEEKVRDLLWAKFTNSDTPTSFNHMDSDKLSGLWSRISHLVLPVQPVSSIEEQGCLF
# [16] = E. coli growth modulation, two-sided OD650, primary screen, E. coli filamentation project, strain DRC41, 24 h (AID 1093); conditions: OD650, 24 h, higher = more signal, called active from +8 up or from −8 down;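 further: MC1000 strain lacking acrAB efflux and sulA so SOS filamentation is blocked; test concentration not given here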
# [17] = small-molecule microarray binders of probe aLefty2, primary screen, biochemical, biotinylated probe, 635/667 nm fluorescence (AID 1094); conditions: higher = more signal;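 further: score merges spot fluorescence near 667 nm with spot signal-to-noise ratio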
# [18] = system: Noggin (protein binding on small-molecule microarray); experiment: Noggin binders on small-molecule microarray, primary screen, biochemical, 635/667 nm fluorescence (AID 1095); conditions: 635 nm fluorescence, higher = more signal;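 further: score merges 667 nm feature fluorescence with signal to noise over triplicate slides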
# [19] = target: Neurogenic locus notch homolog protein 3 (Homo sapiens) (UniProt Q9UM47); experiment: NOTCH3 binders on small-molecule microarray, primary screen, biochemical, 635/667 nm fluorescence (AID 1096); conditions: NOTCH3 binding, 635 nm fluorescence, higher = more signal
# [20] = small-molecule microarray binders of probe aEGFR, primary screen, biochemical, biotinylated probe, 635/667 nm fluorescence (AID 1097); conditions: higher = more signal;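 further: probe is a biotinylated anti-EGFR antibody binding compounds printed on slides; score combines fluorescence near 667 nm and signal to noise of each spot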
SMILES,composite z-score [1],composite z-score [2],composite z-score [3],composite z-score [4],composite z-score [5],composite z-score [6],composite z-score [7],z-score [8],composite z-score [9],composite z-score [10],composite z-score [11],z-score [12],z-score [13],z-score [14],composite z-score [15],z-score [16],composite z-score [17],composite z-score [18],composite z-score [19],composite z-score [20]
CN(C)C(=O)[C@@]1(Cc2ccccc2)N=C(c2ccc(OCCCO)cc2)O[C@H]1c1ccccc1,0.558,0.459,0.133,1.24,1.5,1.18,1.29,-1.57 (inactive),0.889,0.28,0.584,-0.826 (inactive),-2.23 (inactive),0.221 (inactive),3.4,0.982 (inactive),0.344,-0.642,0.229,0.642
CCOc1cc(C(O)C2C=CC3C(=O)NC(=O)C3N2Nc2ccc(Cl)cc2Cl)ccc1O (stereo not given),0.0596,-0.565,0.042,-0.246,-0.463,-0.226,-0.885,0.59 (inactive),0.0054,-0.297,-1.54,-1.36 (inactive),-1.29 (inactive),0.339 (inactive),0.0486,-0.847 (inactive),0.0717,-0.26,-1.31,-0.16
COc1ccc([Si](C)(C)[C@@H]2[C@@H](CC(=O)N(CCO)Cc3ccccc3)O[C@]3(C(=O)N(Cc4cccc(N5CCCCC5=O)c4)c4ccccc43)[C@H]2C)cc1,0.0001,0.585,-0.0019,0.212,0.185,1.72,1.23,0.306 (inactive),0.222,-0.181,1.42,1.42 (inactive),-0.0344 (inactive),3.5 (inactive),2.38,1.02 (inactive),0.232,1.45,0.948,-0.151
COC(=O)[C@@]1(Cc2ccc(F)cc2)[C@H]2c3cc(C(=O)N4CCCC4)n(Cc4ccc(C)c(F)c4F)c3C[C@H]2CN1C(=O)c1ccccc1,0.573,-0.0621,-0.0887,-0.227,1.11,1.29,1.35,2.59 (inactive),0.409,-0.0618,-1.69,0.0074 (inactive),-0.0098 (inactive),0.378 (inactive),0.919,-0.477 (inactive),0.136,-0.849,-0.338,-0.111
CCOC(=O)C1=C[C@@H](C(C)C)N(S(=O)(=O)c2ccc(C)cc2)[C@H]1c1ccc(C(F)(F)F)cc1,-0.235,0.231,0.112,1.05,1.67,0.497,1.22,-2.54 (inactive),1.69,0.0873,1.35,1.43 (inactive),1.5 (inactive),2.08 (inactive),3.17,-0.961 (inactive),0.127,0.745,1.05,-0.0122
CC(CO)N1C(=O)[C@@H]2[C@H]3C(=O)OCC=C[C@H]3OC23C=CCN(Cn2nnc4ccccc42)C(=O)[C@@H]13 (stereo not given in full),0.12,-0.699,-0.207,-0.729,-1,1.88,0.694,0.246 (inactive),-0.391,-0.0994,-0.533,-0.596 (inactive),-0.225 (inactive),-0.473 (inactive),-0.444,-0.333 (inactive),-0.185,-0.746,-0.652,-0.292
CC(C)[Si](C#CCCCC#N)(O[C@H](c1ccccc1)c1cn(Cc2ccccc2)nn1)C(C)C,-0.281,0.704,-0.0728,0.335,0.879,0.048,1.13,-2.06 (inactive),0.775,0.095,1.36,-1.45 (inactive),-2.74 (inactive),-2.8 (inactive),0.573,1.84 (inactive),-0.119,0.509,1.09,-0.0681
O=C(C1N=C(c2ccc(OCCCO)cc2)N(c2ccccc2)O1)N1CCCCC1 (stereo not given),0.819,1.49,0.182,0.938,1.05,1.99,1.36,2.39 (inactive),1.13,-0.0952,1.54,-0.537 (inactive),-0.734 (inactive),0.0484 (inactive),2.95,0.828 (inactive),0.226,0.684,0.288,0.0542
COc1ccc([Si](C)(C)[C@H]2[C@H](CC(=O)N3CCC[C@H]3CO)O[C@@]3(C(=O)N(Cc4ccc(N5CCOC5=O)cc4)c4ccccc43)[C@@H]2C)cc1,-0.591,0.582,-0.043,0.44,1.15,1.1,1.21,-4.09 (inactive),0.268,-0.0237,1.56,-0.546 (inactive),0.0871 (inactive),-0.38 (inactive),2.31,1.08 (inactive),-0.0063,1.32,1.11,-0.0409
